Calls of active or inactive are those of the source. How the source made its calls: active means hit-call score of the fitted dose curve at least 0.9, where 1 is the maximum; inactive means score below 0.9.

Chain of human Protein Kinase D2 (PKD2), PRKD2 (gene 25865) (Q9BZL6 whole entry, looked up): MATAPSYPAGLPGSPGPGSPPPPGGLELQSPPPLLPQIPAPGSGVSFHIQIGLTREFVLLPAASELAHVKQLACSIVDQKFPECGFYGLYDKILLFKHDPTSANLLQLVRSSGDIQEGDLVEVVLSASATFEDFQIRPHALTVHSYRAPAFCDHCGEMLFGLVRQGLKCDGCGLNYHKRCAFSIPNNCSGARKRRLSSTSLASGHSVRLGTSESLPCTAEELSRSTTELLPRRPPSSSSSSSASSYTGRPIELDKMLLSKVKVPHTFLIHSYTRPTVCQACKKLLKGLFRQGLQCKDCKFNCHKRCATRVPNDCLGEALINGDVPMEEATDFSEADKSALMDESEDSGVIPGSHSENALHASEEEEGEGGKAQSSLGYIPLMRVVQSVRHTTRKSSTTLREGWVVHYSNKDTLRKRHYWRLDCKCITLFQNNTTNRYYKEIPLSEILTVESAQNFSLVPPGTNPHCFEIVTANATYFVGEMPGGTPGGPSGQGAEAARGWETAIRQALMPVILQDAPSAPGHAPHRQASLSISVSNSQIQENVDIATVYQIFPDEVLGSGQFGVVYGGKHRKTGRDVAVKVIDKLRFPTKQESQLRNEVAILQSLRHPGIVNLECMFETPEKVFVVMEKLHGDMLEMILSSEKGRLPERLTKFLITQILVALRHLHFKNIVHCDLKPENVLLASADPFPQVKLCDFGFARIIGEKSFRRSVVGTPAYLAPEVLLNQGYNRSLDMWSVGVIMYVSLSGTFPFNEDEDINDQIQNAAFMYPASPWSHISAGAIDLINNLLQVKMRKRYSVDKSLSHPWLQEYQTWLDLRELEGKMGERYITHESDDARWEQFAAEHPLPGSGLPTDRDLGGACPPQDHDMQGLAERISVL

The target in this assay is human Protein Kinase D2 (PKD2), PRKD2 (gene 25865) (UniProt Q9BZL6). Description: NVS_ENZ_hPKD2: NovaScreen (NVS) Enzymatic Assay for human Protein Kinase D2 (PKD2). As to the method:
NVS_ENZ_hPKD2 is a biochemical, single-readout assay that uses extracted gene-proteins in a cell-free assay. Measurements were taken 1 hour after chemical dosing in a 384-well plate.NVS_ENZ_hPKD2 is one of one assay component(s) measured or calculated from the NVS_ENZ_hPKD2 assay. It is designed to make measurements of enzyme activity, a form of enzyme reporter, as detected with fluorescence intensity signals by Fluorescence and electrophoretic mobility shift technology.Data from the assay component NVS_ENZ_hPKD2 was analyzed into 1 assay endpoint. This assay endpoint, NVS_ENZ_hPKD2, was analyzed in the positive analysis fitting direction relative to DMSO as the negative control and baseline of activity. Using a type of enzyme reporter, loss-of-signal activity can be used to understand changes in the enzymatic activity as they relate to the gene PRKD2. Furthermore, this assay endpoint can be referred to as a primary readout, because this assay has produced multiple assay endpoints where this one serves a enzymatic activity function. To generalize the intended target to other relatable targets, this assay endpoint is annotated to the kinase intended target family, where the subfamily is serine/threonine kinase.
Binding assays used specific radioligands (tritiated, iodinated) with non-radioactive competitive displacement ligands in agonist or antagonist protocols (as indicated) and various reference compounds and inhibitors to titrate specific binding to receptors and transporters. Most enzyme assays (CYPs, kinases, phosphatases, proteases, HDACs) used recombinant protein and specific substrates (fluorescence mostly, some colorimetric and radioactive) and inhibitors, followed by a biochemical separation of substrate and product. All assays for the biochemical HTS were initially run in duplicate at a single concentration (10 uM for CYP450 assays and 25 uM for all others). Assay-chemical combinations meeting a pre-defined threshold (e.g., 30% inhibition and other criteria defined below) were then run in singleton concentration-response format with maximum concentration of 20 uM for CYPs and 50 uM for all others. Each assay was run with positive and negative controls, and concurrent controls on every plate. The follow-up (secondary) screen tested active chemical-pairs in concentration series, as well as a few additional assays not tested in the primary screen, some selected negative inactives, and several cases re-run in the concentration series for confirmatory purposes.
Consider `O=C(Nc1ccccc1)Nc1cnns1`, for which the outcome was inactive.

For the compound `COc1ccc(C(c2ccc(OC)cc2)C(Cl)(Cl)Cl)cc1`, the compound was classed as inactive.

`O=C(Nc1ccccc1)Nc1ccnc(Cl)c1`: the call was inactive.

A word on the AC50: it is the midpoint of the concentration-response curve, whichever way the signal moves. Take `Oc1ccc(Cl)cc1Cc1ccccc1`: the AC50 is 25 µM (active).

The values above are taken from PubChem BioAssay AID2283197 (EPA ToxCast).
